Pf growth 48h = Primary qHTS for delayed death inhibitors of the malarial parasite plastid, 48 hour incubation. P. falciparum luciferase growth in erythrocytes, 48 h. Potency, µM (doses to about 28.7 µM), inactives show at the highest dose activity change, negative = inhibition, hits mostly inhibitors. 5.9% of 310,000 active. AID 504832, 2011; also: potency is read from the fitted curve at half-maximal effect; % is scaled to controls: 0 for no effect and ±100 for the full control effect
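Firefly luciferase activity from engineered P. falciparum reports growth; inhibitors lower the luminescent signal. Cultures contained 2% hematocrit erythrocytes at 0.1% final parasitemia.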
Shiga inhibitor = A qHTS for Small Molecule Inhibitors of Shiga Toxin; Vero cells, Shiga toxin protein synthesis inhibition reporter; 9.2% of 290,000 active; inhibition, % at 38.7 µM; in the data active = inhibition mostly above about 28%, no sharp cut-off; inactive = mostly below about 43%; also: 0% is about no effect
NS1 inh = qHTS Assay for Inhibitors of Influenza NS1 Protein Function; Potency, µM (top dose mostly 46.1 µM), for the others: at the top dose activity, positive = more growth; 0.4% of 270,000 active; AID 2326, 2010; calls by dose curve; also: potency is read from the fitted curve at half-maximal effect; actives are rising curves; nearly all actives have a fitted effect of over 50% in size
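A cell-based growth assay was used: compounds that relieve NS1-induced slow growth of budding yeast raise OD600. Assay medium was yeast nitrogen base with ammonium sulphate and -URA supplement, pH 6.0, with 2% galactose.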
Pf growth 96h = Primary qHTS for delayed death inhibitors of the malarial parasite plastid, 96 hour incubation; Potency, µM (titrated, usually from 28.7 µM), without a hit: at the top dose activity change, negative = inhibition, hits mostly inhibitors; 6.9% of 320,000 active; P. falciparum luciferase reporter growth, 96 h; also: potency is read from the fitted curve at half-maximal effect; % is scaled to controls: 0 for no effect and ±100 for the full control effect
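Infected RBCs, 2% Hct / 0.05% parasitemia final; luciferase-reporter P. falciparum; cpd 96 h, 37 C, 5% CO2; luciferase detection reagent; luminescence.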
Cycloheximide cs = Cycloheximide Counterscreen for Small Molecule Inhibitors of Shiga Toxin. cell reporter, cycloheximide protein synthesis inhibition counterscreen. max response, %. 12% of 300,000 active. AID 2314, 2010; in the data active = max response mostly above about 13%, no sharp cut-off; inactive = mostly below about 14%; also: read at 38.3 µM for the half of the compounds with a filed dose; 0% is about no effect
Sm TGR inh = qHTS Assay for the Inhibitors of Schistosoma Mansoni Peroxiredoxins; Schistosoma mansoni thioredoxin glutathione reductase (TGR), Q962Y6; purified TGR, DTNB reduction, TNB absorbance 405 nm; Potency, µM (highest dose often 114 µM), inactives show top-dose activity change, negative = inhibition, hits mostly inhibitors; 3% of 360,000 active; AID 485364, 2010; also: potency is read from the fitted curve at half-maximal effect; % is scaled to controls: 0 for no effect and ±100 for the full control effect; nearly all actives have a fitted effect of over 60% in size
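First, TGR (20 nM dispensed) and NADPH were mixed with compound. Second, a 15 min room-temperature incubation followed. Third, further NADPH and then DTNB were added to start the reaction. Finally, TNB absorbance was monitored kinetically.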
An asterisk follows results filed as active; u = inconclusive; x = not tested or not shown; [ ] = remark or other dose. Only some compounds are listed: those with a hit (about 21% of all), similar ones and a draw of the others. Unless noted, calls follow the shape of the dose curve; as a rule, active = well fitted curve in the direction sought with a large enough effect; inconclusive = small, poorly fitted or top-dose-only effect, or another doubt; inactive = no such curve, though single readings can be large; an effect the other way counts as inactive or inconclusive.

SMILES | Pf growth 48h | Shiga inhibitor | NS1 inh | Pf growth 96h | Cycloheximide cs | Sm TGR inh
COc1ccc(C(=O)N(CN2CCCC2=O)c2ccccc2OC)cc1OC | 2% | -8 | -2% | 0.0041µM* | 0 | 4%
CSCCC(NS(=O)(=O)c1ccc(C)cc1)C(=O)N1CCN(C(C)=O)CC1 (stereo not drawn) | -2% | x | x | 0% | x | -14%
CCN1CCN(c2ccc(S(=O)(=O)N3CCOCC3)cc2NC(=O)C(C)Oc2ccc(F)cc2)CC1 (stereo not drawn) | u | x | x | u | x | 1%
O=C(Nc1ccc2c(c1)OCCO2)c1cnc2n(c1=O)CCS2 | 65% | 18 | -30% | 148% | 30* | -4%
COc1ccccc1NC(=O)N1CCN(c2ccnc3cc(Cl)ccc23)CC1 | 2.1µM* | -2 | -9% | 2.6µM* | 3 | 5%
COc1cccc2c(=O)n(CC(=O)Nc3ccccc3F)ccc12 | 43% | 23* | 26% | 25% | 27* | 0%
On1ccccc1=S | 0.83µM* | x | x | 0.59µM* | x | -31%
CCc1ccc(NC(=O)Cn2c(=O)n(-c3cc(OC)c(OC)c(OC)c3)c(=O)c3ccccc32)cc1 | x | x | x | x | x | 2%
Cc1c(C(=O)C(=O)N2c3ccccc3CC2C)c2ccccc2n1C (stereo not drawn) | u | -6 | x | u | 7 | 1%
COc1ccccc1OC(C)C(=O)Nc1ccc2c(c1)OCCO2 (stereo not drawn) | 23% | 25 | -9% | 4% | 19* | -3%
O=C1/C(=C/c2ccccc2Cl)SC(=S)N1CCC(=O)N1CCCCC1CCO (stereo not drawn) | u | 5 | -10% | u | 9 | -2%
O=C(NC1CCCCCC1)C1CCN(C(=O)c2ccc(Br)cc2)CC1 | -5% | -7 | -4% | u | -2 | -15%
Cc1cc(NC(=O)c2cc(-c3ccccc3)on2)n(-c2ccccc2)n1 | -12% | -6 | -15% | 35% | 1 | 7%
COc1cc(/C=N/Nc2snc(SC)c2C#N)cc(OC)c1OC | 4% | -16 | -6% | x | -2 | 8%
COc1ccccc1N1CCN(CC(=O)Nc2ccc(-n3cnnn3)cc2)CC1 | -10% | -6 | x | 5% | 3 | -5%
COc1ccc(Oc2cc(C)c3ccccc3n2)cc1 | 19% | 69* | -13% | u | 34 | -25%
Cc1ccc(Oc2cnc3ccccc3n2)cc1 | 72% | 103* | 1% | 122% | 58* | 7%
CCOC(=O)Cn1c2c(c(=N)c3c1CCC3)CCC2 | 1µM* | 44 | 7% | 0% | -1 | -1%
CC(=O)N1c2ccc(S(=O)(=O)NCCc3cccc(C)c3)cc2CC1C (stereo not drawn) | x | x | x | x | x | -4%
COc1ccc(N(CC(=O)N2CCN(c3ccccc3F)CC2)S(=O)(=O)c2ccc(C)cc2)cc1 | u | -12 | 8% | 31% | -5 | 3%
COC(=O)c1ccc(NC(=O)c2nc(S(=O)(=O)Cc3cccc(C)c3)ncc2Cl)cc1 | 18% | 25 | -29% | -19% | 13 | 6.3µM*
COc1ccc(/C=N/n2c(C)cc(C)c(C(N)=O)c2=O)cc1 | x | -15 | 1% | 16% | 1 | -19%
O=C(CCN1CCCCC1c1cccnc1)NCc1ccccc1 (stereo not drawn) | -11% | 11 | -5% | x | -1 | 35µM*
COc1cccc(CNC(=O)CCc2c(C)nc3c(c(C)nn3-c3ccc(C)c(C)c3)c2C)c1 | x | x | x | x | x | -1%
Cc1cccc(N2CCN(C(=O)CCNS(=O)(=O)c3ccc4c(c3)oc(=O)n4C)CC2)c1C | u | 1 | 0% | 1.3µM* | 8 | 4%
SMILES | Pf growth 48h | Shiga inhibitor | NS1 inh | Pf growth 96h | Cycloheximide cs | Sm TGR inh
COc1ccc(Cl)cc1NS(=O)(=O)c1c(C)nc2scc(C)n2c1=O | x | x | x | x | x | 8%
Cc1ccc(-n2c(=O)c3c(cnn3C)n(Cc3ccccc3F)c2=O)cc1 | x | x | x | x | x | 3%
COc1ccccc1N(CN1CCCC1=O)C(=O)c1c(F)cccc1Cl | u | -56 | 3% | 16% | 0 | -8%
CC[C@H](C(=O)c1cccs1)C(O)(C(F)(F)F)C(F)(F)F | x | x | 5% | x | x | x
CC(=O)c1ccc(OCC(=O)OCc2cc(-c3ccco3)on2)cc1 | -11% | x | x | -6% | x | 50µM*
CN(c1ccc(C(=O)NCc2ccc3c(c2)OCO3)cc1)S(C)(=O)=O | 23% | -1 | 0% | x | 6 | -2%
O=C(Cn1ncc2c(=O)oc3ccccc3c21)N1CCC(N2CCCCC2)CC1 | 17% | 18 | -2% | 12µM* | -5 | -1%
CC(C)Cc1cc(-c2ccco2)c(C#N)c(N)n1 | 13% | -5 | 2% | 18% | 9 | 35µM*
COc1cc(C2C(C(=O)Nc3ccccc3C)=C(C)Nc3nc(SCc4cc(C)ccc4C)nn32)ccc1O (stereo not drawn) | x | -8 | x | x | -7 | -15%
CC[C@H](NC(C)C)[C@H](O)c1ccc(O)c2[nH]c(=O)ccc12 | -27% | x | x | 0.24µM* | x | x
Cc1ccccc1OCc1nc2c3c(ncn2n1)-c1ccccc1CC31CCCC1 | u | 18 | 1% | 5.2µM* | -1 | -2%
O=C(Nc1cnn(Cc2ccc(F)cc2)c1)c1cc2nc(-c3ccco3)cc(C(F)(F)F)n2n1 | 7% | -18 | -2% | 10µM* | -7 | -2%
O=C1CSC(=S)N1c1ccc(F)c(Cl)c1 | u | 4 | -80% | 12µM* | 1 | 0%
CCCn1c(C(C)Nc2nc(-c3cc(Cl)c(N)c(Cl)c3)cs2)nc2cc(Cl)c(N3CCCCC3)cc21 (stereo not drawn) | u | 2 | 22% | 7.4µM* | 1 | -2%
CCOC(=O)C1CCCN(C(=O)c2nn(-c3ccc(C)cc3)c(=O)c3c2c2ccccc2n3C)C1 (stereo not drawn) | x | x | x | x | x | -1%
CCc1ccc(NC(=O)CSc2nc3ccccc3nc2Cc2ccccc2OC)cc1 | x | x | x | x | x | -2%
COc1cc(N2C(=O)c3ccccc3C2=O)c(Cl)cc1C(=O)OCC(=O)N(C)C | -4% | -16 | 3% | 28% | 3 | -6%
COc1ccccc1OCC(=O)Nc1ccc2c(c1)OCCO2 | 119% | 78* | -7% | 16% | 30* | 15%
O=C(Nc1ccc([N+](=O)[O-])cc1)Nc1ccc(Cl)cc1F | 4.1µM* | -6 | x | 33% | 9 | 2%
CCSc1nnc(-c2ccc(S(=O)(=O)N3CCOCC3)cc2)n1C | -25% | -4 | 7% | u | -3 | 2%
O=C(COC(=O)CNS(=O)(=O)c1c(Cl)cccc1Cl)Nc1cccnc1Cl | -3% | -9 | -7% | -13% | -6 | -9%
CSc1nsc(/C=C/Nc2ccc(F)cc2)c1C#N | -23% | 38 | x | 6.6µM* | 10 | -15%
O=C(Cc1cccs1)NCc1cc(Cl)cc(Cl)c1 | x | 52* | -13% | 6% | 44* | 1%
COc1cc2c(cc1OC)CN(C(=O)C1CCCN1S(=O)(=O)c1ccc(F)cc1)CC2 (stereo not drawn) | -13% | 2 | -3% | 27% | 4 | -1%
CCN(CC(=O)Nc1ccccc1C(F)(F)F)C(=O)C1=COCCO1 | u | x | x | 8% | x | -6%
C=CCNc1nc(-c2ccc([N+](=O)[O-])cc2)cs1 | 225% | 63* | 0% | 40% | 56* | 0%

Compound activity: PubChem BioAssay, National Center for Advancing Translational Sciences (NCATS)
